The text below walks through data of PubChem BioAssay (EPA / NIEHS).

A short description of assay [1]: ATG_NFI_CIS: Attagene CIS-FACTORIAL HepG2 Assay for human Nuclear Factor I (NFI) (AID 2282989). The note with it: HepG2 cis-regulatory reporter, NFI response element transcription; actives raise or lower the signal. Summed up: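 Multiplexed cis-reporter system in human HepG2 cells reports native TF activity as reporter mRNA induction 24 h post-dose. Fragments labelled with 6-FAM, HpaI-digested and resolved by capillary electrophoresis; activity fitted both directions versus DMSO.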

Assay [2] concerns the target Myc proto-oncogene protein (Homo sapiens) (UniProt P01106). Kind of assay: ATG_Myc_CIS: Attagene CIS-FACTORIAL HepG2 Assay for human Myelocytomatosis (Myc) Proto-Oncogene Transcription Factor (AID 2282990). The note with it: HepG2, Attagene cis-reporter transcription factor activity; actives raise or lower the signal. The method in brief:
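Read-out: fluorescent reporter mRNA fragments resolved by capillary electrophoresis after RT-PCR. Human HepG2 liver cells carried transfected cis-element reporter units and were dosed for 24 h. Gain or loss of signal fitted relative to DMSO baseline.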

Assay [3] in a line: ATG_NF_kB_CIS: Attagene CIS-FACTORIAL HepG2 Assay for human Nuclear Factor Kappa B (NF-kB) (AID 2282991). The note with it: HepG2 Attagene cis-factorial NF-kB reporter mRNA; actives raise or lower the signal. Summed up:
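HepG2, transient multi-reporter transfection, cis promoter elements (endogenous TFs). 24 h exposure. Total RNA → RT → PCR → 6-FAM label → HpaI → CE. Gain/loss vs DMSO.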

A short description of assay [4]: ATG_NRF2_ARE_CIS: Attagene CIS-FACTORIAL HepG2 Assay for human Nuclear Factor Erythroid 2 Related Factor 2 (NFR2) response to Antioxidant Response Elements (ARE) (AID 2282992).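 As to AC50: reporter mRNA level measured by RT-PCR and capillary electrophoresis fluorescence.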 The note with it: HepG2 Attagene ARE/NRF2 reporter, transcription factor activity; actives raise or lower the signal. The method in brief:
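HepG2 cells transiently transfected with multiplexed cis-element reporter constructs, 24 h after chemical dosing; reporter mRNA quantified by RT-PCR, fluorescent primer extension, HpaI digestion and capillary electrophoresis. Bidirectional fit relative to DMSO.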

A short description of assay [5]: ATG_Oct_MLP_CIS: Attagene CIS-FACTORIAL HepG2 Assay for human Octamer-Binding Transcription Factor (Oct) (AID 2282993). The note with it: HepG2 Attagene cis-factorial Oct reporter, mRNA; actives raise or lower the signal. The method in brief: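 After 24 h compound exposure, transfected HepG2 cells were lysed for total RNA; reporter-specific cDNA was PCR-amplified, fluorescently labelled and sized by capillary electrophoresis. Bidirectional curve fitting used DMSO as baseline.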

In assay [6] the target is Cellular tumor antigen p53 (Homo sapiens) (UniProt P04637). Kind of assay: ATG_p53_CIS: Attagene CIS-FACTORIAL HepG2 Assay for human p53 Transcription Factor (AID 2282994). The note with it: HepG2 p53 cis-element reporter, Attagene mRNA; actives raise or lower the signal. The method in brief: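 HepG2 cells transiently transfected with cis-regulated multiple reporter transcription units, dosed 24 h. Reporter mRNA measured by RT-PCR, 6-FAM primer extension, HpaI digestion and capillary electrophoresis; bidirectional fit relative to DMSO.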

A short description of assay [7]: BSK_3C_TissueFactor: BioMAP Diversity Plus: 3C Assay for Tissue Factor Biomarker Activity (AID 2282997). The note with it: BioMAP 3C HUVEC, tissue factor biomarker readout; actives raise or lower the signal. The method in brief:
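Primary human umbilical vein endothelial cells in the 3C system were exposed to test chemical for 24 h, then Tissue Factor measured by ELISA. Activity was fitted bidirectionally against DMSO as negative control and baseline.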

Assay [8] in a line: BSK_3C_uPAR: BioMAP Diversity Plus: 3C Assay for Urokinase-type plasminogen activator receptor (uPAR) Biomarker Activity (AID 2282998). The note with it: BioMAP 3C HUVEC, uPAR biomarker ELISA; actives raise or lower the signal. The method in brief:
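Values derive from bidirectional curve fitting relative to DMSO, which served as baseline of activity. uPAR was measured by ELISA in human umbilical vein endothelial primary cultures 24 h after compound addition.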
In general terms: An ELISA detects its analyte on a solid surface through an enzyme-linked reagent.

Assay [9] can be described thus: BSK_3C_VCAM1: BioMAP Diversity Plus: 3C Assay for Vascular cell adhesion molecule 1 (VCAM1) Biomarker Activity (AID 2282999). The note with it: BioMAP 3C HUVEC, VCAM1 ELISA, cytokine-stimulated; actives raise or lower the signal. Summed up: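 Human umbilical vein endothelial cells (3C system), biomarker read by ELISA 24 h after dosing; bidirectional fit against DMSO baseline. Cytotoxicity tracked by SRB total-protein staining in parallel cultures at biomarker time.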

The nature of assay [10]: BSK_4H_Eotaxin3: BioMAP Diversity Plus: 4H Assay for Eotaxin 3 Biomarker Activity (AID 2283000).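 As to outcome: CCL26 protein level quantified by ELISA in parallel with SRB cytotoxicity check.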 The note with it: primary human endothelial cells (HUVEC); actives raise or lower the signal. Summed up: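 HUVEC, 24 h post-dose, ELISA for Eotaxin-3/CCL26. Gain or loss of signal fitted bidirectionally vs DMSO baseline.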

Active and inactive are the calls of the source. The calls were made as follows: active = hit-call score of the fitted dose curve at least 0.9, where 1 is the maximum; inactive = score below 0.9.

Cellular tumor antigen p53 (Homo sapiens), sequence (P04637 whole entry, looked up): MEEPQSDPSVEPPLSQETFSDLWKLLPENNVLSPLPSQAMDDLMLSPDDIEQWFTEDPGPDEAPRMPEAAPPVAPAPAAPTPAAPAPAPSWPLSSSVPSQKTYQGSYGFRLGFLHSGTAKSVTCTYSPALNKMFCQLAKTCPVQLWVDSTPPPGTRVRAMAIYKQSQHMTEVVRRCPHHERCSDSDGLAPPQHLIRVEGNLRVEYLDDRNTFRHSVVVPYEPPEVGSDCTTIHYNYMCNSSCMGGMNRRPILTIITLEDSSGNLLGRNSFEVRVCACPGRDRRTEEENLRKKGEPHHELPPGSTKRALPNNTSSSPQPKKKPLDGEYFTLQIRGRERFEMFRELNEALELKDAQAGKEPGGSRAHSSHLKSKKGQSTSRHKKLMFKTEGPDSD
Myc proto-oncogene protein (Homo sapiens), sequence (P01106 whole entry, looked up, the tested form may be a part): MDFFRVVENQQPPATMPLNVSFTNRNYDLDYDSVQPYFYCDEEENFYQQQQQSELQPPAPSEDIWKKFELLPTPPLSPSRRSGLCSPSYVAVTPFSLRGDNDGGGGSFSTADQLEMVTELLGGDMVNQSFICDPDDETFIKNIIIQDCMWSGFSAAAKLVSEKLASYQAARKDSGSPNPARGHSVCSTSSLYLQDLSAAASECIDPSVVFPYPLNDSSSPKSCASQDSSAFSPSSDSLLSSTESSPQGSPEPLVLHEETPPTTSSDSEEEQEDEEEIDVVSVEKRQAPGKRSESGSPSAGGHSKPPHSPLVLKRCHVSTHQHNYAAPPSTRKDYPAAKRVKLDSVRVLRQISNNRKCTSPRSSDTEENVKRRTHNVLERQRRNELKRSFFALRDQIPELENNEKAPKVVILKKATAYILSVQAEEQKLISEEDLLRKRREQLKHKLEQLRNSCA

Take `ClCCCl`: the outcome in assay [1], in assay [2], in assay [3], in assay [4], in assay [5] and in assay [6] was inactive.
As to `CC(=O)C(C)=O`, the compound was classed as inactive in assay [1], in assay [2], in [3], in assay [5] and in [6]. Further, the concentration at half-maximal activity (AC50) (in general, the concentration at which the activity in the assay is half-maximal) in assay [4] is 37.4 µM (active).
Consider `CCCC1CCC(=O)O1` (stereo not drawn), for which the call in assay [1], in assay [2], in assay [3], in assay [4], in assay [5] and in assay [6] was inactive.
In the case of `NC(=O)Nc1ccc(Cl)cc1`, the call in assay [1], in assay [2], in assay [3], in [4], in assay [5] and in assay [6] was inactive.
For the compound `OCCOCCOCCOCCO`, the outcome in assay [1], in [2], in assay [3], in assay [4], in assay [5] and in assay [6] was inactive.
Consider `Cc1ccc2sc3cccc(C)c3c2c1`, for which the call in [1], in assay [2], in assay [3], in [4], in assay [5] and in assay [6] was inactive.
In the case of `CC(C)=CCC/C(C)=C/COC=O`, the outcome in [1], in assay [2], in assay [3], in [4], in assay [5] and in assay [6] was inactive.
Regarding `CCc1ccc(C=O)cc1`, the call in [1], in assay [2], in [3], in [4], in assay [5] and in [6] was inactive.
As for `CC(=O)OCCC(C)CC(C)(C)C` (stereo not drawn), the result in assay [1], in assay [2], in assay [3], in assay [4], in [5] and in [6] was inactive. Also, the result in assay [7], in assay [8], in assay [9] and in [10] was inactive.
For the compound `O=P(c1ccccc1)(c1ccccc1)c1ccccc1`, the outcome in assay [1], in assay [2], in [3], in [4], in assay [5] and in [6] was inactive. Besides, the result in [7], in [8], in [9] and in assay [10] was inactive.
Consider `CCCCC(CC)COCCC#N` (stereo not drawn), for which the call in assay [1], in assay [2], in assay [3], in [4], in [5] and in [6] was inactive. In addition, the outcome in assay [7], in assay [8], in assay [9] and in assay [10] was inactive.
Regarding `O=C(O)c1ccc(C(=O)O)cc1`, the call in assay [1], in assay [2], in [3], in [4], in assay [5] and in assay [6] was inactive.
Take `Cc1ccc(C=O)s1`: the outcome in assay [1], in assay [2], in assay [3], in [4], in assay [5] and in assay [6] was inactive.
Consider `CC(C)(C)c1cc(CCC(=O)NN)cc(C(C)(C)C)c1O`, for which the compound was classed as inactive in assay [1], in [2], in [3], in assay [4], in assay [5] and in assay [6].
Take `C/C=C(\C)C(=O)OCc1ccccc1`: the result in assay [1], in assay [2], in assay [3], in assay [4], in [5] and in assay [6] was inactive.
For the compound `CCCCCCOC(=O)CC`, the result in [1], in assay [2], in [3], in assay [4], in assay [5] and in assay [6] was inactive.
For `C[Si](O[Si](C)(C)C)O[Si](C)(C)C`, the outcome in [1], in assay [2], in assay [3], in assay [4], in assay [5] and in assay [6] was inactive.
Take `CCCCCCCCCOC(C)=O`: the result in [1], in [2], in assay [3], in [4], in assay [5] and in [6] was inactive.
Turning to `C[C@H]1C[C@H]2[C@@H]3CCC4=CC(=O)C=C[C@]4(C)[C@@]3(F)[C@@H](O)C[C@]2(C)[C@@]1(O)C(=O)COP(=O)(O)O`, the outcome in assay [1], in assay [2], in [3], in assay [5] and in assay [6] was inactive. Besides, the half-maximal activity concentration (AC50) in assay [4] was 15.6 µM (active).
For `COc1cc(C=O)ccc1OC(=O)C(C)C`, the outcome in [1], in assay [2], in assay [3], in [4], in [5] and in [6] was inactive. Further, the outcome in assay [7], in assay [8], in [9] and in assay [10] was inactive.
As to `BrC1CCC(Br)C(Br)CCC(Br)C(Br)CCC1Br` (stereo not drawn), the AC50 is 46 µM (active) in [1]; 23.1 µM (active) in assay [4]; 58.6 µM (active) in assay [5]; 3.22 µM (active) in [8]; 4.6 µM (active) in assay [9]; 3.25 µM (active) in [10]. In addition, the result in assay [2], in assay [3], in assay [6] and in assay [7] was inactive.
Take `CC(=O)OCCOC(C)=O`: the call in assay [1], in [2], in assay [3], in [4], in assay [5] and in [6] was inactive.
As to `CCCCC/C=C/C=C/C=O`, the call in assay [1], in assay [2], in assay [3], in [5] and in [6] was inactive. The AC50 in assay [4] is 40.6 µM (active); in assay [7], 29.5 µM (active); in assay [8], 31.5 µM (active); in assay [9], 29.3 µM (active); in assay [10] it was 29.9 µM (active).
`c1ccc2c(c1)c1cccc3ccc4cccc2c4c31`: the call in assay [1], in assay [2], in assay [3], in assay [4], in [5] and in assay [6] was inactive. Further, the result in assay [7], in assay [8], in [9] and in assay [10] was inactive.
Take `Cc1c(Cl)c(=O)oc2cc(O)ccc12`: the result in assay [1], in assay [2], in assay [3], in assay [5] and in assay [6] was inactive. In addition, the AC50 in assay [4] is 78.5 µM (active).
Take `CC(C)Oc1ccccc1O`: the compound was called inactive in assay [1], in assay [2], in assay [3], in [4], in assay [5] and in assay [6]. Moreover, the outcome in assay [7], in assay [8], in assay [9] and in assay [10] was inactive.
